# Pol iota inh: blocks human DNA polymerase iota activity; Q9UNA4; Pol iota fluorescent replication assay, 10 min; Potency, µM (titrated, usually from 115 µM), for the others: at the highest dose activity, negative = inhibition, actives largely listed as inhibitors; actives 1% (n = 390,000); AID 588590; note: potency is the fitted concentration of half-maximal effect
# Target sequence (Q9UNA4 whole entry, looked up): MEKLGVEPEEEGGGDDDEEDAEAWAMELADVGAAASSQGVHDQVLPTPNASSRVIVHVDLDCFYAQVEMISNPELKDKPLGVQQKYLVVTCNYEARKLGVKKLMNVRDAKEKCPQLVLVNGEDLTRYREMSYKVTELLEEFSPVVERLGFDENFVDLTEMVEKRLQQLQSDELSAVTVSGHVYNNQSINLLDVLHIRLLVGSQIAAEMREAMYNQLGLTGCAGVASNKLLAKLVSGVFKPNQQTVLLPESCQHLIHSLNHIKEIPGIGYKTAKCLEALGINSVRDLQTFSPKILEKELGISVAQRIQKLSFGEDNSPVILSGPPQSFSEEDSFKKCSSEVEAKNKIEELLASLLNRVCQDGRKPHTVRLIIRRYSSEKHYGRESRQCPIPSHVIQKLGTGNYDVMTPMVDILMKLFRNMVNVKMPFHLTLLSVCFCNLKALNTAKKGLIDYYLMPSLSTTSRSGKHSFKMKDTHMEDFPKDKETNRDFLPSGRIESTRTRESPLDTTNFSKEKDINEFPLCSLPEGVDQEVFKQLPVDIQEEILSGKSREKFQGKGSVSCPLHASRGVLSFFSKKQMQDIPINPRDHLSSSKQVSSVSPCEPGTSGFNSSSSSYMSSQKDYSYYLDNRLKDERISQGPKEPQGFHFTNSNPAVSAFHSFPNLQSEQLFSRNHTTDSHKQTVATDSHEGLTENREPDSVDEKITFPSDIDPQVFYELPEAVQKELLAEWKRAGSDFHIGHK
#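 Fluorescent replication assay read twice, at 0 min and 10 min after adding 50 nM (final) substrate. Enzyme (10 nM) and compounds were first incubated 15 min at room temperature; enzyme-free buffer wells were negative controls.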
# PI5P4Ka inh: inhibitors of human PI5P4K alpha; PI5P4Kalpha enzyme, ADP-Glo luminescence, 60 min; active compounds read low; max response, %; actives 1.2% (n = 330,000); P48426; active = max response of -50% or lower; inconclusive = between -30% and -50%; inactive = -30% or higher; note: value at the top dose of about 77 µM; % is set by controls: 0 for no effect and ±100 for the full control effect
#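 Luminescence from ADP-Glo served as readout of PI5P4Kalpha activity in a qHTS format. Reaction: enzyme, substrate, compound, ATP at 5 microM final, 60 min at RT.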
# FEN1 inhibitor: inhibitors of human flap endonuclease 1; P39748; Recombinant FEN1 flap cleavage, fluorescence, 15 min; Potency, µM (series often up to 114 µM), without a hit: at the highest dose activity change, negative = inhibition, hits mostly inhibitors; actives 0.35% (n = 390,000); AID 588795; note: potency is the fitted concentration of half-maximal effect; % is set by controls: 0 for no effect and ±100 for the full control effect; nearly all actives have a fitted effect of over 65% in size
#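 Nuclease activity of 10 nM FEN1 was measured after 15 min of room-temperature exposure to titrated compounds, by adding 50 nM flap substrate and reading plates at 0 and 15 min.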
# POLB inh: inhibitors of human DNA polymerase beta. Potency, µM (doses to about 114 µM), for inactives: at the top dose activity change, negative = inhibition, usual class: inhibitors. P06746. actives 1.3% (n = 340,000). Pol beta primer extension/strand displacement, fluorescence kinetic; note: potency is the fitted concentration of half-maximal effect; % is set by controls: 0 for no effect and ±100 for the full control effect
#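 Enzyme-only controls used 10 nM Pol beta; buffer lacking enzyme served as negative control. Compound preincubated 15 min, then 50 nM substrate added; 0 and 10 min reads at room temperature.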
# Pol eta inh-1: inhibitors of human DNA polymerase eta. Q9Y253. recombinant Pol eta, fluorescent DNA replication assay. Potency, µM (series often up to 114 µM), without a hit: top-dose activity change, negative = inhibition, hits mostly inhibitors. actives 1.2% (n = 390,000). AID 588591; note: potency is the fitted concentration of half-maximal effect; % is set by controls: 0 for no effect and ±100 for the full control effect
#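 Pol eta at 10 nM preincubated with compounds 15 min at room temperature; reaction started with fluorescent substrate (50 nM final) and read kinetically at 0 and 10 min.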
# Pol kappa inh-1: inhibitors of human DNA polymerase kappa; AID 588579; Potency, µM (highest dose often 107 µM), inactives show at the top dose activity, negative = inhibition, most hits filed as inhibitors; actives 0.53% (n = 400,000); purified Pol kappa, fluorescent DNA synthesis assay, 10 min; note: potency is the fitted concentration of half-maximal effect; % is set by controls: 0 for no effect and ±100 for the full control effect
#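 Readout: fluorescence, taken kinetically at 0 and 10 min. Conditions: 10 nM Pol kappa, 15 min RT compound preincubation, 50 nM substrate final. Controls: enzyme-free buffer wells.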
# Pol kappa inh-2: confirmation of human DNA polymerase kappa inhibitors; actives 76% (n = 920); shares compounds with Pol eta inh-1; AID 720501; Potency, µM, hits mostly inhibitors; purified Pol-kappa, fluorescent strand-displacement substrate; note: potency is the fitted concentration of half-maximal effect
# Pol eta inh-2: Pol eta (human) inhibition, cherry-pick confirmation | shares compounds with Pol eta inh-1 | Pol eta primer extension, TAMRA/BHQ fluorescence, 10 min | Potency, µM, hits mostly inhibitors | actives 64% (n = 2,600); note: potency is the fitted concentration of half-maximal effect
# The depositor's hits bear a star; ? = inconclusive; · = no result shown. Only some compounds are listed: those with a hit (about 2.8% of all), similar ones and a draw of the others. Unless noted, calls come from the whole dose curve; as a rule, active = well fitted curve in the direction sought with a large enough effect; inconclusive = small, poorly fitted or top-dose-only effect, or another doubt; inactive = no such curve, though single readings can be large; an effect the other way counts as inactive or inconclusive.
SMILES,Pol iota inh,PI5P4Ka inh,FEN1 inhibitor,POLB inh,Pol eta inh-1,Pol kappa inh-1,Pol eta inh-2,others
COc1ccccc1/C=C/C=c1\sc2nc(=O)c(Cc3ccccc3)nn2c1=O,4.5µM*,-76*,79µM*,?,20µM*,35µM*,38*,
O=C1NC[C@H](CCCCN2C[C@H](Cc3ccc(O)cc3)N(CCc3ccccc3)C(=O)C2=O)N(CC2CCCCC2)C1=O,·,5,·,·,·,·,·,
Cc1nc2c(C(=O)NCCc3ccccc3)c[nH]n2c(=O)c1Cl,23%,·,-20%,34%,-11%,-5%,·,
O=C(COc1ccccc1C(=O)Nc1ccccc1)Nc1ccc2ccccc2c1,?,·,10%,·,·,-5%,·,
CC1CCCC(NC(=O)COC(=O)c2cccs2)C1C (stereo unspecified),17%,4,3%,·,-15%,0%,·,
O=C(O)c1cccc(NC(=S)NC(=O)c2ccc(-c3ccc(Cl)cc3)o2)c1,?,-19,?,?,?,-31%,·,
CN(C)S(=O)(=O)c1cc(NC(=O)CN2CCN(c3ccccc3O)CC2)ccc1Cl,176%,-17,-4%,-29%,-5%,-11%,·,
COc1ccccc1NC(=O)c1coc(=O)c(Br)c1,22%,-6,1%,-22%,?,-23%,·,
NS(=O)(=O)c1ccc(NC(=S)NC(=O)/C=C/c2ccco2)cc1,?,-22,-2%,?,32µM*,?,?,Pol kappa inh-2=38*
CCc1nnc(NC(=O)c2cc(C)nc3ccccc23)s1,22%,4,-1%,21%,-4%,2%,·,
O=C(/C=C/c1ccc([N+](=O)[O-])cc1)Nc1cccc(C(=O)Nc2ccccc2C(=O)O)c1,?,-66*,?,?,28µM*,-15%,24*,
O=C(O)CN1C(=O)/C(=C\c2cc(Br)ccc2OCc2ccc(F)cc2)SC1=S,40µM*,?,?,40µM*,40µM*,-69%,?,
Cc1ccc(-n2nc3ccc(NC(=S)NC(=O)/C=C/c4ccco4)cc3n2)cc1,14%,?,-4%,-13%,?,-8%,·,
CCOC(=O)c1c(C)[nH]c(C)c1S(=O)(=O)N(C)CC(=O)Nc1cc(Cl)ccc1C,17%,·,-1%,1%,-19%,-1%,·,
Cc1ccc(S(=O)(=O)N2C[C@H]3N(C(=O)OC(C)C)N(C(=O)OC(C)C)C[C@H](OC(=O)Nc4cccs4)[C@@]3(O)C2)cc1,·,-9,·,·,-8%,·,·,
N#C/C(=C\c1ccc(C(=O)O)cc1)c1nc2sc3c(c2c(=O)[nH]1)CCCC3,?,-50*,?,50µM*,20µM*,?,30*,
C/C(=N\Nc1ccc(Cl)c(C(=O)O)c1)c1ccc(Br)s1,?,-15,-22%,50µM*,20µM*,?,27*,
CC(=O)/C(N=Nc1ccc(C(=O)O)cc1[N+](=O)[O-])=C(\C)O,50µM*,-73*,-5%,?,11µM*,?,?,
Cc1ccc(C(=O)CSC2=C(C#N)C(c3ccco3)CC(=O)N2)c(C)c1 (stereo unspecified),18µM*,·,-1%,32µM*,79µM*,?,?,
O=C(O)c1cccc(-n2cccc2C=C2C(=O)c3ccccc3C2=O)c1,?,-11,50µM*,?,16µM*,-43%,76*,
